Inconclusive results are not listed. Entries that show only a call come without a potency. Activity calls are given as the source filed them. Unless noted, calls follow the shape of the full dose curve.
What was measured:
[1] = molecular target: Androgen receptor (Homo sapiens) (UniProt P10275); assay: qHTS assay for small molecule agonists of androgen receptor signaling (AID 588515; active = well fitted curve in the direction sought with a large enough effect in the signal ratio, with a control signal flat; the % refers to the signal ratio); details: AR-UAS-bla HEK293, beta-lactamase ratio, agonist 16 h; stronger effect = higher value
Outline: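 EC50 and efficacy came from Hill fits of titrations (up to 92 uM) normalized to 30 nM R1881 as 100% and DMSO as 0%. Compound exposure was 16 h at 37 C on AR-UAS-bla HEK293 cells, with a 405/460/530 nm CCF4 fluorescence read.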

[2] = molecular target: Androgen receptor (Homo sapiens) (UniProt P10275); assay: qHTS assay for small molecule antagonists of androgen receptor signaling (AID 588516; active = well fitted curve in the direction sought with a large enough effect in the signal ratio, with a control signal flat, not every such curve was filed as active; the % refers to the signal ratio); details: AR-UAS-bla HEK293, beta-lactamase ratio, antagonist mode, 16 h; series mostly up to 76.8 µM
Outline: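 Antagonist mode: inhibition of R1881-stimulated (10 nM final) bla reporter in GeneBLAzer AR HEK 293 cells, 16 h at 37C, compounds titrated. IC50 and efficacy from Hill-equation fits of 405/460–530 nm FRET ratios.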

[3] = molecular target: Peroxisome proliferator-activated receptor delta (Homo sapiens) (UniProt Q03181); assay: qHTS assay for small molecule antagonists of peroxisome proliferator-activated receptor delta signaling (AID 588535; active = well fitted inhibition curve with a large enough effect in the signal ratio, with a control signal flat, not every such curve was filed as active; the % refers to the signal ratio); details: HEK293T PPARd-UAS-bla, beta-lactamase FRET ratio, 18 h; series mostly up to 76.7 µM
Outline: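 Reporter: UAS-bla under PPAR-delta response element, HEK293T host. Medium: 2% charcoal/dextran FBS. Dosing: titration, 18 hrs, 37 C. Detection: CCF4, 2 hrs RT, 405 ex/460 and 530 em.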

[4] = molecular target: Peroxisome proliferator-activated receptor gamma (Homo sapiens) (UniProt P37231); assay: qHTS assay for small molecule antagonists of peroxisome proliferator-activated receptor gamma signaling (AID 588537; active = well fitted inhibition curve with a large enough effect in the signal ratio, with a control signal flat, not every such curve was filed as active; the % refers to the signal ratio;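 also: reporter cells co-stimulated with 50 nM rosiglitazone agonist during compound treatment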); details: HEK293 PPARg-UAS-bla, beta-lactamase ratio, antagonist mode; series mostly up to 76.8 µM
Outline: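 We seeded GeneBLAzer HEK293 reporter cells at 3000 per well, allowed 6-6.5 h attachment at 37 C, then co-treated with test compound titrations and 50 nM rosiglitazone overnight (16 h). Inhibition was quantified from 460/530 nm emission ratios.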

[5] = qHTS assay for small molecule agonists of the antioxidant response element (ARE) signaling pathway (AID 651741; active = well fitted activation curve with a large enough effect in the signal ratio; the % refers to the signal ratio; also: potency is read from the fitted curve at half-maximal effect); details: HepG2 ARE-bla reporter, beta-lactamase FRET ratio, 16 h; series mostly up to 96 µM
Outline: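 Compounds in DMSO are pinned onto HepG2 ARE-bla cells (2,000/well) that were preincubated 5 h; plates stay 16 h at 37 C, then beta-lactamase activity is detected with LiveBLAzer B/G substrate by fluorescence.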

[6] = qHTS assay for small molecule activators of the human pregnane X receptor (PXR) signaling pathway (AID 720659; call rule not given here); details: DPX-2 HepG2 CYP3A4-luciferase, 24 h; series mostly up to 92.3 µM
[7] = molecular target: Bile acid receptor (Homo sapiens) (UniProt Q96RI1); assay: qHTS assay for small molecule agonists of farnesoid X receptor signaling (AID 588527); details: HEK293T FXR-UAS-bla, beta-lactamase ratio, 16 h; activation: stronger effect = higher value
Outline: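 FXR-UAS-bla HEK293T cells (10% dialyzed FBS) preincubated 5-7 h at 37 C, then compounds at up to 92 uM for 16 h at 37 C. CCF4 beta-lactamase read-out after 2 h RT. Normalized to chenodeoxycholic acid (100 uM) and DMSO; Hill fit gave EC50 and efficacy.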

[8] = molecular target: Peroxisome proliferator-activated receptor gamma (Homo sapiens) (UniProt P37231); assay: qHTS assay for small molecule agonists of peroxisome proliferator-activated receptor gamma signaling (AID 588536; active = well fitted curve in the direction sought with a large enough effect in the signal ratio, with a control signal flat, not every such curve was filed as active; the % refers to the signal ratio); details: HEK293 PPARg-UAS-bla, beta-lactamase ratio, 16 h; series mostly up to 76.7 µM
Outline: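 GeneBLAzer PPAR-gamma-UAS-bla HEK293 cells in 1% charcoal/dextran-treated FBS medium were treated 16 h at 37 C with compounds. Beta-lactamase activity was read by CCF4 ratio (460/530 nm). Response was normalized to 2 uM rosiglitazone (100%) and DMSO, then Hill-fitted for EC50 and efficacy.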

[9] = qHTS assay for small molecule agonists of retinoid X receptor alpha signaling (AID 588544); details: HEK293T RXRa-UAS-bla, beta-lactamase reporter, 18 h; 530 nm emission
[10] = molecular target: Estrogen receptor (Homo sapiens) (UniProt P03372); assay: qHTS assay for small molecule agonists of estrogen receptor alpha signaling (AID 588514); details: ER-alpha-UAS-bla HEK293, beta-lactamase ratio, 18 h; series mostly up to 76.8 µM; also: nearly all actives have a fitted effect of over 70% in size
Outline: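 ER-alpha-UAS-bla GripTite HEK293 cells, 5000/well in 2% charcoal/dextran-stripped FBS medium, treated with compound titrations 18 h at 37 C. CCF4 beta-lactamase read by fluorescence after 2 h RT; normalised to 20 nM 17-beta-estradiol (100%) and DMSO (0%), Hill fit for EC50 and efficacy.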

[11] = molecular target: Bile acid receptor (Homo sapiens) (UniProt Q96RI1); assay: qHTS assay for small molecule antagonists of farnesoid X receptor signaling (AID 588526); details: HEK293T FXR-UAS-bla, beta-lactamase ratio, antagonist mode; series mostly up to 76.7 µM
Outline: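 Concentration-response titrations were fitted to the Hill equation for half-maximal inhibition and maximal response, with data normalised to 50 uM chenodeoxycholic acid and DMSO control wells. Cells: FXR-UAS-bla HEK293T, dialyzed FBS.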

Androgen receptor (Homo sapiens), sequence (P10275 whole entry, looked up): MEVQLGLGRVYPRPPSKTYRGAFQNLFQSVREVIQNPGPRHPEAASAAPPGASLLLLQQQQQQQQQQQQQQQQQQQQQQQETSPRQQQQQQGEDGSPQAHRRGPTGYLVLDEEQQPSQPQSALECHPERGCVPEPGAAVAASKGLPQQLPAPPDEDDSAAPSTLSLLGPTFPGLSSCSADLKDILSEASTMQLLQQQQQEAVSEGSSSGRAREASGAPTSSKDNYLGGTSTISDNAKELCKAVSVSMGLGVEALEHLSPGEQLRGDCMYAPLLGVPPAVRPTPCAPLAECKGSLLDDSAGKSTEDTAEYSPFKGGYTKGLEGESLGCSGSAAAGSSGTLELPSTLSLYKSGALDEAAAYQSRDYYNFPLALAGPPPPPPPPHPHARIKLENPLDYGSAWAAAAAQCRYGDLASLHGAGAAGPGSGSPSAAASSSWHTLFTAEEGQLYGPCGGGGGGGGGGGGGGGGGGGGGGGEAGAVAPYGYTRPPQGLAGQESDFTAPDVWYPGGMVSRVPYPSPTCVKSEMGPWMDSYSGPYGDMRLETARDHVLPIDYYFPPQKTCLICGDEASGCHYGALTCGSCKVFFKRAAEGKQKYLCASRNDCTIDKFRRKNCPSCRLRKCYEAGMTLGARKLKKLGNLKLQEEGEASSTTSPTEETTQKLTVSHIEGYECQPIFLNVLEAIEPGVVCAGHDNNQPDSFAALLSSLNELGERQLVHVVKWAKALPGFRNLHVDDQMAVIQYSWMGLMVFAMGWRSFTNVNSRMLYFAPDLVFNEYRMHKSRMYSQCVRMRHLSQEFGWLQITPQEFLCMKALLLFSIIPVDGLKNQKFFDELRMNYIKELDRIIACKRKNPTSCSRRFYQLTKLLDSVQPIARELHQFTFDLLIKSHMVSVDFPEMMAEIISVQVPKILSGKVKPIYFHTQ
Estrogen receptor (Homo sapiens), sequence (P03372 whole entry, looked up): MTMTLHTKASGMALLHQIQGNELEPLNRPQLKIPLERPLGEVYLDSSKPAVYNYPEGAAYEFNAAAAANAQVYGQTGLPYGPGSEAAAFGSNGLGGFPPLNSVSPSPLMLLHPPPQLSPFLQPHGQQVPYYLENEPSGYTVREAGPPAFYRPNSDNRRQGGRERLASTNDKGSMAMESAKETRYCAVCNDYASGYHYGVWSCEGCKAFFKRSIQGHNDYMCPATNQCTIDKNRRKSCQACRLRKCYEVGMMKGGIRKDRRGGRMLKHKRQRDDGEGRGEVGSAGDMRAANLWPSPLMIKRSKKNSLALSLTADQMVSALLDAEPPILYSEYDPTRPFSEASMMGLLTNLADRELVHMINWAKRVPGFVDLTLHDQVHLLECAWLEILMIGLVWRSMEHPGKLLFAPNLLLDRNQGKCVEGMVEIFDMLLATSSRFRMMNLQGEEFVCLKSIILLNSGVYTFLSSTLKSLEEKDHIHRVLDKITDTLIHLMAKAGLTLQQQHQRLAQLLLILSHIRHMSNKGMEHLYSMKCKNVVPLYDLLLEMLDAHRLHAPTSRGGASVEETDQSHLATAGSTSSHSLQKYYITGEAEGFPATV
Bile acid receptor (Homo sapiens), sequence (Q96RI1 whole entry, looked up): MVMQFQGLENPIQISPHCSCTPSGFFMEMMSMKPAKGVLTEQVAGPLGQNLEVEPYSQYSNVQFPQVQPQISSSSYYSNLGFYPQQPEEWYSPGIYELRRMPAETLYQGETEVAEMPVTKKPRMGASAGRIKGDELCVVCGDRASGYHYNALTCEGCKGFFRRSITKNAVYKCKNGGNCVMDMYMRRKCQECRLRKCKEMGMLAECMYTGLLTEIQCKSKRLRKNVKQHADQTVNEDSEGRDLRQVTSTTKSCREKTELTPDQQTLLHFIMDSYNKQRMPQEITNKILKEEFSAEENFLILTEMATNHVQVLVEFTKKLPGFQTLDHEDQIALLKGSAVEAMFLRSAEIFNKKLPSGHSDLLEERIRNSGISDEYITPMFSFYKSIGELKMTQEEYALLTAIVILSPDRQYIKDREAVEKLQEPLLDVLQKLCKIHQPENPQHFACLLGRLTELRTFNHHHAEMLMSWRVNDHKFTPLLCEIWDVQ
Peroxisome proliferator-activated receptor delta (Homo sapiens), sequence (Q03181 whole entry, looked up): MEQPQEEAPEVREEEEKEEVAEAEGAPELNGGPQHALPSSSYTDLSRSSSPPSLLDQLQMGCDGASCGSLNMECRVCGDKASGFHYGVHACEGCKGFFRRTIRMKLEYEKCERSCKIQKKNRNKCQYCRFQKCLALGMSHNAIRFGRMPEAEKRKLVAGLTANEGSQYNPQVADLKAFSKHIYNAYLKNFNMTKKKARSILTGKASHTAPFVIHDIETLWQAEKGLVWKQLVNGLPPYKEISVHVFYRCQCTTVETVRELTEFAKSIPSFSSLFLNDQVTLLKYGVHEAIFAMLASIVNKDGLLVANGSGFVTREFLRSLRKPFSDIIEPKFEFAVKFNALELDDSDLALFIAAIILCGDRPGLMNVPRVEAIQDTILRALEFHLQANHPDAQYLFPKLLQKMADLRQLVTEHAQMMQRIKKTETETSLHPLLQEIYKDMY
Peroxisome proliferator-activated receptor gamma (Homo sapiens), sequence (P37231 whole entry, looked up): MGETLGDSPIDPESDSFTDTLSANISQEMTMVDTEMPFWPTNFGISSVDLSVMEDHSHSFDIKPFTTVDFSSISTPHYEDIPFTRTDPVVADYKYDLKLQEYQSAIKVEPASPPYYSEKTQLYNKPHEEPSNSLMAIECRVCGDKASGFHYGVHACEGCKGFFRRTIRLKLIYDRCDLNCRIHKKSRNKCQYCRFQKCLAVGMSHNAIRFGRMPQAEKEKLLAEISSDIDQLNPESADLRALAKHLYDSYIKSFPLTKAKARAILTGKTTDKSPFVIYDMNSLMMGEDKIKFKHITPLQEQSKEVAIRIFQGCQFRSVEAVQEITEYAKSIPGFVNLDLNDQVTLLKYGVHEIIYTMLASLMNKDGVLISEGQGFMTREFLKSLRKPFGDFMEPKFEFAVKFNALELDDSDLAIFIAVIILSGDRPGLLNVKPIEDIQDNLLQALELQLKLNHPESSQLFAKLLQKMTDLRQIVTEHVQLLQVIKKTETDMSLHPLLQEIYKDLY

Compound | activation [1] | Potency [2] | Potency [3] | Potency [4] | Potency [5] | outcome [6] | activation [7] | Potency [8] | max response [9] | Potency [10] | Potency [11]
CCCOc1nn(C(=O)NS(=O)(=O)c2ccccc2C(=O)OC)c(=O)n1C | 9.43% (inactive) | inactive | inactive | inactive | inactive | inactive |  |  |  |  | 
COc1ccc(/C(=C/C(=O)N2CCOCC2)c2ccc(Cl)cc2)cc1OC | -2.83% (inactive) | inactive |  | inactive | inactive |  | -0.563% (inactive) | inactive | 28.2% |  | 
CON(C)C(=O)Nc1ccc(Cl)c(Cl)c1 |  |  |  |  |  |  |  | inactive | -3.25% | inactive | 
ClC1=C(Cl)C2(Cl)C3C4OC4C(Cl)C3C1(Cl)C2(Cl)Cl (stereo not given) |  |  | inactive | inactive |  |  |  | inactive | 2.4% | inactive | 
CC1(C)CCC(Cc2ccc(Cl)cc2)C1(O)Cn1cncn1 (stereo not given) |  |  |  | inactive |  |  | 4.35% (inactive) |  | 16.6% | inactive | 
CN/C(=N\[N+](=O)[O-])NCc1cnc(Cl)s1 |  |  |  | inactive |  | inactive |  | inactive | -16.2% | inactive | 
Cn1c(-c2ccccc2)cc(-c2ccccc2)[n+]1C |  |  |  | inactive |  |  |  | inactive |  | inactive | 
CCC(C)(C)c1cc(-n2nc3ccccc3n2)c(O)c(C(C)(C)CC)c1 | 3.42% (inactive) | inactive | inactive |  | 30.6 µM (active) | inactive |  |  | -3.41% |  | 
O=C(NC(=O)c1c(F)cccc1F)Nc1cc(Cl)c(OC(F)(F)C(F)C(F)(F)F)c(Cl)c1F (stereo not given) | -3.76% (inactive) | inactive | inactive | inactive | 30.6 µM (active) |  | 3.38% (inactive) | inactive | 23% |  | inactive
CC1(C)CON(Cc2ccccc2Cl)C1=O |  |  | inactive | inactive | inactive |  |  |  | 5.44% | inactive | 
CCOP(=S)(OCC)SCCl | 5.88% (inactive) | inactive |  |  | inactive | inactive |  | inactive |  |  | inactive
N#CCNC(=O)c1cnccc1C(F)(F)F | 4.4% (inactive) | inactive | inactive | inactive | inactive | inactive | -0.0822% (inactive) | inactive | -4.19% |  | inactive
CO/N=C(/C(=O)OC)c1ccccc1COc1ccccc1C |  |  |  |  | 12.2 µM (active) | inactive | -0.265% (inactive) |  | 13.9% | inactive | 
N#CN=C1SCCN1Cc1ccc(Cl)nc1 |  |  | inactive | inactive | inactive |  |  | inactive |  | inactive | 
CCCCOC(=O)[C@@H](C)Oc1ccc(Oc2ccc(C#N)cc2F)cc1 |  |  |  | inactive |  | inactive |  | inactive | 10.2% | inactive | 
Brc1ccc(Oc2ccccc2)cc1 |  |  | inactive | inactive |  | inactive |  | inactive | -12.9% | inactive | 

Reference: PubChem BioAssay (NCATS)
